Measured values published in ChEMBL document CHEMBL4513216, “Probing the Open Global Health Chemical Diversity Library for Multistage-Active Starting Points for Next-Generation Antimalarials” (ACS Infect Dis, 2020).
The whole screen tested about 69,000 compounds, of which about 8,600 (12%) showed an effect of 50% or more. The full list was thinned out, with strong results kept by preference.

system: Plasmodium berghei; assay: Screen against P. berghei liver stage (PbLuc), transformed with Luciferase, at 10uM; format: functional, HepG2; conditions: tested at 10 uM

Structure (SMILES) | INHIBITION [%]
O=C(CCn1cncn1)NC1CCS(=O)(=O)C1 (stereo unspecified) | 49.9
Cn1cc(CCNCc2cc(Br)c3c(c2)OCO3)cn1 | 37.6
COc1ccc(CCNC(=O)Cn2ncc3c2c(C)nn3C)cc1 | 28.4
Cc1ccc(NC2CCN(C(=O)c3ccncc3)CC2)nn1 | -39.7
Cc1ccc(Oc2ncccc2CNC(=O)C2COC(=O)N2)c(F)c1F (stereo unspecified) | 12.9
COCC(=O)Nc1ccc(Oc2ccsc2C(=O)O)cc1 | 49.1
Cc1cnn(CC2CCCN2c2ncnc3ccsc23)c1 (stereo unspecified) | 47.7
CCN(C(=O)NCc1ccc(C)cc1OC)C(C)c1cccnc1 (stereo unspecified) | 29.8
Cn1ccnc1C(=O)N1CCOC(Cc2ccccc2Cl)C1 (stereo unspecified) | 41.2
Cn1cc(CN2CCC(F)(F)C3(CCN(c4ncccn4)C3)C2)cn1 (stereo unspecified) | 9.51
O=C(NCCn1ccnc1)N1CCN(Cc2ccco2)CC1 | -37.7
CC(C)c1cc(NC(=O)Cn2cnc3ccccc3c2=O)[nH]n1 | -27.4
O=C(NCCNc1ncccn1)C1CC(=O)N(Cc2ccccc2)C1 (stereo unspecified) | -24.2
NC(CC1CCCCC1)c1ccccc1 (stereo unspecified) | 5.15
CCOC(=O)[C@]12CCCN(Cc3cccs3)C[C@H]1CN(C(C)C)C2 | 64.3
COc1ncc(Cl)c(NCc2ccc([S+](C)[O-])cc2)n1 (stereo unspecified) | 61.1
CC[C@H](C)[C@@H](CO)NC(C)Cc1ccc(C)cc1 (stereo partly specified) | 41.7
Cc1cnn(CC(C)NCc2ccc(OCc3noc(C)n3)cc2)c1 (stereo unspecified) | -79.3
Cc1cnn(CC2CCCN2c2ncnc3c2CCC3)c1 (stereo unspecified) | -2.94

Structure (SMILES) | INHIBITION [%]
Cc1nc(CN2C[C@@H]3CN(C(=O)c4ccoc4C)C[C@@H]3C2=O)cs1 | 64.9
O=C(NCCNc1ncccn1)C1CC(=O)N(Cc2ccco2)C1 (stereo unspecified) | 2.3
Cc1noc(C2CCN(Cn3cc(Cl)cn3)CC2)n1 | 37.9
Cc1cc(C(O)CCNC(=O)c2ccc(Cl)s2)c(C)o1 (stereo unspecified) | -1.04
CC(C)CCN1C[C@H]2CCN(C(=O)NC3CCCC3)CC[C@H]2S1(=O)=O | 37.1
O=C1NCCO[C@H]2CN(C(=O)Cc3ccco3)CC[C@@H]12 | -2.26
CC(C)c1nccn1C1CCCN(C(=O)c2cn3cccnc3n2)C1 (stereo unspecified) | 1.78
O=C(NCc1cc(=O)n2c(n1)CN(CC1CCOC1)CCC2)C1CC1 (stereo unspecified) | 26.8
Cc1cc(=O)n2nc(Oc3cccc(C(N)=O)c3)sc2n1 | 3.84
CCc1nc(CN2CCCN(C(=O)c3c(C)noc3C)CC2)cs1 | 28.7
Cc1cc(NC(=O)CN2CCC(N(C)Cc3ncc(C)o3)C2)n(C)n1 (stereo unspecified) | -29.9
C=C/C=c1\c(=C/C)oc2c(NCc3ccccc3)nc(C)nc12 | 68
CC(C)CC1SCC(=O)Nc2c1cnn2-c1ccccc1F (stereo unspecified) | 13
O=C(C1CCN(c2nc3nc[nH]c(=O)c3s2)CC1)N1CCCCC1 | 37.4
Cc1cnn(CC2CCCCN2c2nn3cc(C)nc3s2)c1 (stereo unspecified) | -23.9
CCOC(=O)[C@]12CCCN(Cc3nccs3)C[C@H]1CN(C(C)C)C2 | 76.4
N#CC1(c2ccccc2)CCN(C(=O)C2CCCN(C(N)=O)C2)CC1 (stereo unspecified) | 30.5
O[C@@H]1CN(c2noc(C3CC3)n2)CC[C@H]1c1ccc2ccccc2c1 | 51.2
CCOCCN1C[C@@H]2CCCO[C@@H]2[C@H](NC(=O)c2cnoc2C)C1 | 32.1

Structure (SMILES) | INHIBITION [%]
O=C1OCCN1CCSc1nnnn1C1CCOCC1 | 54.5
Fc1ccccc1-c1noc2c1CN(CCN1CCOCC1)CC2 | 34.5
CC(C)c1nc(C2CCCN2C(=O)c2ccc3nncn3c2)no1 (stereo unspecified) | 5.11
CCCS(=O)(=O)CC(=O)N1CCCC1c1noc(C2CC2)n1 (stereo unspecified) | 97.2
c1cnc(N2Cc3nccn3CC(COc3cccnc3)C2)nc1 (stereo unspecified) | -13.2
CC(CNC(=O)OC(C)(C)C)N(C)C(=O)COc1ccccc1C#N (stereo unspecified) | 15.9
Cc1ccc(OCc2nc(CNCCn3cccn3)cs2)cc1 | -24.1
CCCOc1ccc2c(c1)OCC(C(=O)NC(C)Cn1ccnc1)=C2 (stereo unspecified) | 51
Cc1cnn(CCNCc2nc(COc3ccc(F)cc3)no2)c1 | 19.3
CCn1c(SCC(=O)N2CCOCC2)nc2cc(C)[nH]c2c1=O | 2.69
Cc1ccc(-c2nnc(CNCCn3cccn3)o2)cc1 | 37.9
Cc1oc(C(=O)O)cc1S(=O)(=O)Nc1cc(Br)ccc1Cl | 38.8
Fc1ccc(CN2CCC(F)(F)C3(CCN(c4cnccn4)C3)C2)cc1 (stereo unspecified) | 1.61
Cc1noc(C2CCN(C(=O)c3ccc(C(F)(F)F)nc3)CC2)n1 | -34.025
CCOc1ccc(Br)cc1C1CCCN1 (stereo unspecified) | 16.8
Cn1c2ccc(F)cc2c2ncn(CCCN(CCO)CCO)c(=O)c21 | 24.7
COCC1CN(c2ccc(Cl)cc2C#N)CCO1 (stereo unspecified) | 53.4
CN(C)CCn1c2c(ccc1=O)CCN(C(=O)c1cccs1)CC2 | 13.5
